Results published in PubChem BioAssay (NCI).
Compounds without any hit were thinned out: in the full panel of roughly 83,000, 20% have a hit.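 Treatment: one concentration, 48 hours, 96-well format. Scoring: percent growth, with anything below 10 considered active.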 Unmarked numbers belong to inactive results. Calls of active or inactive are those of the source.

Assays:
Test in all cases: NCI-60 one-dose screen, 48 h (100 = growth as untreated, 0 = no growth, -100 = all killed)
Settings in all cases: 10 µM unless noted
SR leukemia = test system: SR leukemia
RPMI-8226 leukemia = test system: RPMI-8226 leukemia
OVCAR-5 ovarian = test system: OVCAR-5 ovarian
OVCAR-4 ovarian = test system: OVCAR-4 ovarian
SK-OV-3 ovarian = test system: SK-OV-3 ovarian
IGROV1 ovarian = test system: IGROV1 ovarian
OVCAR-3 ovarian = test system: OVCAR-3 ovarian
HS 578T breast = test system: HS 578T breast
NCI/ADR-RES ovarian = test system: NCI/ADR-RES ovarian
T-47D breast = test system: T-47D breast
BT-549 breast = test system: BT-549 breast
MDA-MB-435 melanoma = test system: MDA-MB-435 melanoma
SW-620 colon = test system: SW-620 colon
MCF7 breast = test system: MCF7 breast
HCT-116 colon = test system: HCT-116 colon
HCC-2998 colon = test system: HCC-2998 colon
KM12 colon = test system: KM12 colon
OVCAR-8 ovarian = test system: OVCAR-8 ovarian

SMILES	growth (SR leukemia)	growth (RPMI-8226 leukemia)	growth (OVCAR-5 ovarian) [%]	growth (OVCAR-4 ovarian)	growth (SK-OV-3 ovarian) [%]	growth (IGROV1 ovarian)	growth (OVCAR-3 ovarian)	growth (HS 578T breast)	growth (NCI/ADR-RES ovarian)	growth (T-47D breast)	growth (BT-549 breast) [%]	growth (MDA-MB-435 melanoma)	growth (SW-620 colon)	growth (MCF7 breast)	growth (HCT-116 colon)	growth (HCC-2998 colon)	growth (KM12 colon)	growth (OVCAR-8 ovarian)
CC(C)CSc1oc(-c2ccccc2)nc1S(=O)(=O)c1ccccc1	91.7%	85.9%	110	86.6%	87	94.5%	97.2%	96.6%	82.2%	62.4%	102	105%	97.2%	92.3%	81.9%	100%	96%	–
Cc1ccccc1CNc1c2ccccc2nc2ccccc12	2.71% (active)	-8.88% (active)	36.7	32.9%	40.8	14.8%	31.3%	35.7%	24.9%	24.6%	55.9	23.9%	13.8%	6.93% (active)	7.9% (active)	16.2%	16.9%	–
COc1cccc(/C=C/C(=O)c2cc3c(N)c(C(=O)Nc4ccccc4C)sc3nc2C)c1	10.8%	-20.8% (active)	87.2	70.9%	–	19.4%	3.31% (active)	–	10.1%	56.2%	37.8	-26.3% (active)	–	7.39% (active)	41.8%	35.1%	27.4%	-33.9% (active)
COc1ccc(Cl)cc1Nc1nc(C(F)(F)F)ccc1C(=O)N/N=C/c1ccccc1Cl	-15.1% (active)	-56.6% (active)	22	-18.3% (active)	11.7	4.17% (active)	1.6% (active)	9.51% (active)	0.235% (active)	-22.5% (active)	13.3	26.9%	7.18% (active)	-8.68% (active)	14.2%	-11.2% (active)	7.71% (active)	–
COc1ccc2cc(-c3cnc4nonc4n3)ccc2c1	9.96% (active)	0.566% (active)	76	50%	71	60.3%	11.1%	13.9%	-4.57% (active)	15.5%	56.3	-14.9% (active)	26.9%	15.7%	18.3%	59.3%	23.1%	–
CCCCCn1sc(=O)n(Cc2ccc(CNC(=O)OCc3ccc4c(Cl)cc(Cl)c(O)c4n3)cc2)c1=O	64.3%	60.6%	90	66.4%	96	53.5%	69.8%	70.9%	9.85% (active)	60.8%	71.1	68%	58.4%	–	44.6%	95.2%	57.5%	–
O=C(N/N=C/c1ccc(Cl)cc1Cl)c1ccc2nc(-c3ccc(Cl)cc3)[nH]c2c1	-24.2% (active)	2.83% (active)	23.7	-17.9% (active)	49.8	-27.4% (active)	-52.9% (active)	33%	41.2%	-13.1% (active)	113	38.8%	-28.3% (active)	-20% (active)	-1.88% (active)	3.69% (active)	–	–
COc1ccc2nc(SCC(=O)Nc3ccccc3C)[nH]c2c1	89.5%	90.1%	99.6	95.2%	–	103%	–	90.9%	99%	84.2%	97.6	97%	99.4%	90.7%	98.9%	106%	101%	94.2%
COCCCOc1cc(C[C@@H](C[C@H](N)[C@@H](O)C[C@H](C(=O)NCC(C)(C)C(N)=O)C(C)C)C(C)C)ccc1OC	103%	111%	110	101%	–	–	116%	71.3%	103%	107%	110	98.9%	105%	–	101%	102%	109%	–
N#Cc1c(-c2ccccc2)cc(-c2ccccc2)n(CCCC(=O)NO)c1=O	7.72% (active)	11.3%	28.9	29.6%	36.1	25.4%	8.36% (active)	19.7%	-5.36% (active)	18.7%	53.9	-12.4% (active)	17.3%	22.5%	7.06% (active)	47.4%	24.9%	–
CCNc1nc(-c2ccc(F)cc2)c(C#N)c(=O)n1C	50.3%	91.8%	56	55.2%	55.9	54.1%	59.1%	37.5%	67.1%	39.3%	42.1	75.2%	69.3%	–	52.1%	88.8%	72.1%	–
NS(=O)(=O)c1ccc(N/C=C/C(=O)c2cc3ccccc3oc2=O)cc1	78.1%	98.4%	106	87.5%	83.4	91.5%	101%	92.4%	97.8%	89.1%	95.5	100%	95.5%	68.8%	97.1%	109%	98.2%	–
CCn1cc(C(=O)N/N=C/c2ccc(Br)cc2)c(=O)c2cc(F)c(N3CCNC(C)C3)c(F)c21 (stereo unspecified)	4.35% (active)	-14.8% (active)	94	81.7%	–	–	52.9%	73%	83.3%	64.1%	91.7	16.7%	–	-77.3% (active)	67.7%	25.9%	47.9%	57.8%
O=C(CCCCCCCCC(=O)N/N=C\c1cc(Cl)ccc1O)N/N=C\c1cc(Cl)ccc1O	14.1%	31.9%	62	23%	41.1	30.2%	31.4%	66.3%	17.4%	28.2%	38.5	38.1%	46.5%	20%	22.7%	39%	24.2%	–
C#CC#CC#CC#CC#CC#CC#CC#CC[C@H]1OC[C@H](COC(=O)O[C@@H](C(=O)O[C@H]2C[C@@]3(O)[C@@H](OC(=O)c4ccccc4)[C@@H]4[C@]5(OC(C)=O)CO[C@@H]5C[C@H](O)[C@@]4(C)C(=O)[C@H](OC(C)=O)C(=C2C)C3(C)C)[C@@H](NC(=O)c2ccccc2)c2ccccc2)O1	25.8%	16%	38.4	60.7%	66.2	48.1%	15.7%	43.7%	106%	40.6%	53.2	-57.8% (active)	38%	24.4%	15.5%	38.2%	18%	–
CN1C(=O)/C(=C/c2ccc(C(=O)Nc3ncc(Cc4ccc(F)cc4)s3)cc2)SC1=S	44.5%	54.6%	61.2	60.1%	–	54.3%	27.7%	37.9%	28.7%	34.5%	54.9	-36.3% (active)	28.8%	46.8%	32.6%	41.1%	15.6%	–
O=C(O)c1cn(C2CC2)c2cc(N3CCN(C(=O)N/N=C/c4ccccc4)CC3)c(F)cc2c1=O	54.4%	104%	110	102%	95.8	102%	102%	105%	97.4%	91.4%	92.6	106%	110%	97.3%	108%	99.9%	–	–
